We go through 86 compounds from PubChem BioAssay AID485281 (National Center for Advancing Translational Sciences (NCATS), 2010).

Among all 350,000 compounds or so, about 260 (0.074%) were called active. Inconclusive results (about 8%) are left out. Shown is part of a subset that was picked to be rich in actives. A number with no mark means an inactive call. Calls follow the shape of the dose curve; as a rule, active = well fitted inhibition curve with a large enough effect; inconclusive = small, poorly fitted or top-dose-only effect; inactive = no such curve, though single readings can be large or run the other way.
% is scaled to controls: 0 for no effect and ±100 for the full control effect; potency is read from the fitted curve at half-maximal effect.

For this assay, the target named is Ferritin light chain (Equus caballus) (UniProt P02791). Description: qHTS Assay for Identification of Novel General Anesthetics. Also: nearly all actives have a fitted effect of over 20% in size. The following applies: apoferritin/1-aminoanthracene competitive binding, fluorescence; series mostly up to 77.5 µM; activity change, negative = displacement: at the top concentration. The essentials: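 Horse-spleen apoferritin (10 uM) in 50% saturated 1-aminoanthracene in PBS was incubated 10 min at room temperature with compound. Fluorescence (ex 380, em 535 nm) was normalized to free and bound 1-AMA, with concentration-response fitted by a four-parameter Hill equation.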
Chain of Ferritin light chain (Equus caballus) (P02791 2-175 limits assumed): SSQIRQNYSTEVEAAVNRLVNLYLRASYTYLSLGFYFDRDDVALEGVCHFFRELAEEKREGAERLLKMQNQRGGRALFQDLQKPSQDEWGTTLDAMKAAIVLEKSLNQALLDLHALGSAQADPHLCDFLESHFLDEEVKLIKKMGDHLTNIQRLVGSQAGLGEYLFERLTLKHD
(qHTS replaces the single test concentration by a dilution series.)
For the compound `Cc1ccc2oc3c(c(=O)c2c1)C(c1ccc([N+](=O)[O-])cc1)N(CCCN1CCOCC1)C3=O` (stereo unspecified), the “activity change, negative = displacement” value was 2.9%.

For `COc1ccc(Br)cc1C1CC(=O)Nc2c1c(C)nn2-c1nc(C)cc(C)n1` (stereo unspecified), the “activity change, negative = displacement” value was 3.29%.

Consider `Cc1ccc(NC(=O)c2ccc3[nH]c(C)cc(=O)c3c2)c(C)c1`, for which the “activity change, negative = displacement” value was -7.2%.

`Cc1c(Cl)cccc1-c1ccc(CNCCCSc2nnnn2C)o1`: the “activity change, negative = displacement” value was -11.2%.

As to `CCOCCc1nn2c(=O)cc(COC(=O)CNC(=O)c3ccc(C(C)(C)C)cc3)nc2s1`, the “activity change, negative = displacement” value is -16.9%.

In the case of `Cc1ccccc1C(=O)N(Cc1ccc(N(C)C)cc1)CC1CCCO1` (stereo unspecified), the “activity change, negative = displacement” value was -3.91%.

As to `Cc1cc(F)ccc1NC1(c2ccccc2)C(=O)c2ccccc2C1=O`, the “activity change, negative = displacement” value was -6.15%.

For `Cc1ccc(C)c(NC(=O)CSC2=Nc3ccccc3N=C(c3ccc(F)cc3)C2)c1`, the “activity change, negative = displacement” value is -1.36%.

As for `COc1ccc(-c2noc(-c3ccc(N4CCN(c5ccccc5)CC4)c([N+](=O)[O-])c3)n2)cc1OC`, the “activity change, negative = displacement” value is -8.01%.

With `O=C(NCCNc1ccccc1[N+](=O)[O-])c1ccccc1F`, the “activity change, negative = displacement” value was -17.2%.

Take `Cc1ccc(CCNC(=O)c2ccc(CS(=O)(=O)Cc3cccc(C)c3)o2)cc1`: the “activity change, negative = displacement” value is -18.4%.

For the compound `Cc1cc(O)c(C(c2ccccc2)N2CCN(c3ccccc3F)CC2)c(=O)n1Cc1ccco1` (stereo unspecified), the “activity change, negative = displacement” value is -12.2%.

Consider `CCOC(=O)C1CCN(c2csc3ccc(C)cc3c2=O)CC1`, for which the “activity change, negative = displacement” value is -6.57%.

Turning to `CCN(CCCNC(=O)c1ccc(Sc2ccc(C)cc2)c(NC(C)=O)c1)c1cccc(C)c1`, the “activity change, negative = displacement” value is 8.6%.

With `CC(C)(C)OC(=O)N1CCC(c2c(C(=O)NCCc3ccsc3)cnn2-c2ccc(F)cc2F)CC1`, the “activity change, negative = displacement” value was -21.7%.

On to `CCOC(=O)c1ccc(CN(Cc2ccccc2)S(=O)(=O)c2ccc(Cl)cc2)cc1`, for which the “activity change, negative = displacement” value is 52.1%.

For the compound `CCC(=O)N1c2ccccc2CC1C(=O)N1CCN(c2ccccc2F)CC1` (stereo unspecified), the “activity change, negative = displacement” value is -12.2%.

For `O=C(Nc1ccccc1N1CCCC1)c1ccc2ccccc2c1`, the “activity change, negative = displacement” value is -13.8%.

On to `CCOc1ccc(NC(=O)CCc2c(C)nn(-c3ccc(N4CCCC4)nn3)c2C)cc1`, for which the “activity change, negative = displacement” value was 42.2%.

With `O=C(CCc1nc(CN2CCN(S(=O)(=O)c3ccc(Cl)cc3)CC2)no1)N1CCCCC1`, the “activity change, negative = displacement” value was 8.4%.

With `O=C1CCCc2cc(S(=O)(=O)N3CCCC(C(=O)NCc4ccccc4)C3)ccc2N1` (stereo unspecified), the “activity change, negative = displacement” value is -3.62%.

On to `COc1ccc(CNC(=O)CSCc2nc(-c3ccccc3F)oc2C)cc1`, for which the “activity change, negative = displacement” value was -12.4%.

For the compound `CN1CCN(c2oc(-c3ccc(COc4ccc(Cl)cc4)o3)nc2C#N)CC1`, the “activity change, negative = displacement” value is -7.72%.

Regarding `COc1ccc(-n2ccnc(NCCc3ccc(Cl)cc3)c2=O)cc1OC`, the “activity change, negative = displacement” value is -7.82%.

On to `CCOCCCn1c(SCC(=O)Nc2ccc(CC)cc2)nc2ccccc2c1=O`, for which the “activity change, negative = displacement” value was -9.21%.

As to `Cc1ccc(-c2nc(SCc3ccc(Br)cc3)n3[nH]c(=O)cc3n2)cc1`, the “activity change, negative = displacement” value is 2.21%.

Turning to `Cc1c(Br)cc(C(=O)N2CCCCCC2)c(C)c1C`, the Potency was 10 µM (active).

Turning to `COc1cccc(Cn2c(SCc3ccc(C(=O)N4CCC(C)CC4)cc3)nc3ccncc32)c1`, the “activity change, negative = displacement” value was 72.3%.

As to `CCOc1ccc(C(=O)Nc2ccc3nc4c(c(Nc5ccccc5OC)c3c2)CCCC4)cc1`, the “activity change, negative = displacement” value is -7.47%.

Take `CC1=C(C(=O)OCC2CCCCC2)C(c2c(F)cccc2Cl)CC(=O)N1` (stereo unspecified): the “activity change, negative = displacement” value is -17.3%.

`Cc1ccc(F)c(NC(=O)CCOc2ccccc2C)c1`: the “activity change, negative = displacement” value was -17.2%.

Take `COc1ccc(CNC(=O)CCc2c(C)nn(-c3ccc(N4CCCC4)nn3)c2C)cc1`: the “activity change, negative = displacement” value was -8.08%.

Regarding `COc1ccc(CCNC(=O)c2ccc3c(c2)nc(C)n3-c2ccc(Br)cc2)cc1OC`, the “activity change, negative = displacement” value was -10.5%.

On to `CCOc1ccc(N(C)S(=O)(=O)c2cc(-c3cnc(C)o3)ccc2OC)cc1`, for which the “activity change, negative = displacement” value is -4.52%.

For the compound `CSc1ccc(C2c3c(oc4ccccc4c3=O)C(=O)N2CCCN2CCOCC2)cc1` (stereo unspecified), the “activity change, negative = displacement” value is -3.91%.

As to `Cc1ccc(C(=O)N2CCCC2)c(F)c1F`, the “activity change, negative = displacement” value was -14.7%.

For `Cc1ccc(NC(=O)CSc2nc3c([nH]c4ccccc43)c(=O)n2-c2ccccc2)c(C)c1`, the “activity change, negative = displacement” value is -3.33%.

For `Cc1cccc(NC(=O)C2CCN(S(=O)(=O)c3c(C)noc3/C=C/c3ccco3)CC2)c1`, the “activity change, negative = displacement” value is -8.73%.

As for `O=[N+]([O-])c1ccccc1NCc1ccc(Cl)cc1`, the Potency was 8.91 µM (active).

`CCc1cnc2c(c1SCC(=O)c1ccccc1)c(=O)n(C)c(=O)n2C`: the “activity change, negative = displacement” value is -10.2%.

With `COc1ccc2ncc3c(-c4ccc(C)c(C)c4)nn(CC(=O)NC4CCCC4)c3c2c1`, the “activity change, negative = displacement” value was -5.23%.

`COc1ccc(CNC(=O)Cc2coc3ccc(C(C)C)cc23)cc1`: the “activity change, negative = displacement” value is 3.71%.

As for `CCCOc1ccc(C(=O)Nc2ccc3oc(-c4cccc(Cl)c4Cl)nc3c2)cc1`, the “activity change, negative = displacement” value was 3.64%.

Regarding `CCOc1ccc(N(CC)S(=O)(=O)N2CCCC(C(=O)NCc3ccc(SC)cc3)C2)cc1` (stereo unspecified), the “activity change, negative = displacement” value was 91.3%.

Regarding `CCOC(=O)Cn1c(=O)n(C2CCCCC2)c2nc(-c3cccc(OC)c3)nc(C(N)=O)c21`, the “activity change, negative = displacement” value is 8.75%.

With `Cn1c(SCC(=O)N2CCCc3ccccc32)ncc(C(=O)Nc2ccc(F)cc2)c1=O`, the “activity change, negative = displacement” value was -15.9%.

Take `O=C(Nc1ccc(NC(=O)c2cccs2)cc1)c1ccc2ccccc2c1`: the “activity change, negative = displacement” value is 8.46%.

As for `COc1ccc(OC)c(NC(=O)/C=C/c2ccc(C)o2)c1`, the “activity change, negative = displacement” value was -9.12%.

As for `CCOc1ccc(OCC)c(NC(=O)CN(c2ccc(C)cc2)S(=O)(=O)c2c(C)n[nH]c2C)c1`, the “activity change, negative = displacement” value was -11.5%.

In the case of `CCOC(=O)c1scc(-c2ccccc2)c1S(=O)(=O)Nc1ccccc1F`, the “activity change, negative = displacement” value was 57.3%.

On to `Cc1ccc2occ(/C=N/NC(=O)c3ccccc3C)c(=O)c2c1`, for which the Potency was 25.1 µM (active).

As to `CC(C)(C)OC(=O)NCCCCCC(=O)N/N=C/c1coc2ccccc2c1=O`, the “activity change, negative = displacement” value was 5.44%.

Regarding `CN(C)CCCn1c(-c2ccc(Cl)cc2)csc1=Nc1ccccc1`, the “activity change, negative = displacement” value was 9.73%.

Consider `CCC(=O)N1CCc2cc(S(=O)(=O)NC(Cc3ccccc3)C(=O)NCc3ccccc3)ccc21` (stereo unspecified), for which the “activity change, negative = displacement” value was -3.69%.

With `Cn1c(C(=O)N2CCC(C(=O)N3CCN(c4ccccc4)CC3)CC2)cc2sccc21`, the “activity change, negative = displacement” value was 1.34%.

For the compound `Cc1ccc(C(=O)Nc2ccc(OCc3cc(=O)n4c5c(sc4n3)CCCC5)cc2)cc1`, the “activity change, negative = displacement” value was -0.406%.

As to `CCCCN(CC)C(=O)c1c[nH]c2ccc(S(=O)(=O)Nc3cccc(OC)c3)cc2c1=O`, the “activity change, negative = displacement” value is -15.8%.

Turning to `Cc1cc(C(=O)Nc2cccc(C(F)(F)F)c2)c2c(C)nn(-c3cccc(F)c3)c2n1`, the “activity change, negative = displacement” value was 52.9%.

For `CCc1ccc(NC(=O)c2cc3c(=O)n(Cc4cccnc4)ccc3nc2C)cc1`, the “activity change, negative = displacement” value is -2.71%.

As for `CCOc1ccc(-c2cc(C)n3nc(C(=O)Nc4ccc(C)c(C)c4)cc3n2)cc1`, the “activity change, negative = displacement” value was -1.85%.

`CCC1CN(S(=O)(=O)c2cc(-c3cc(C)no3)ccc2C)c2cc(C)ccc2O1` (stereo unspecified): the “activity change, negative = displacement” value is 53.1%.

On to `CC(C)c1ccc(S(=O)(=O)Nc2ccc(O)c(Sc3nc4ccccc4s3)c2)cc1`, for which the “activity change, negative = displacement” value is -11.6%.

Take `COc1cc(OC)c(C(=O)N2CCCC2)cc1OC`: the “activity change, negative = displacement” value is -10.8%.

`CCOc1ccc(CN2CCNC(=O)C2CC(=O)NCCCC2CCCC2)cc1` (stereo unspecified): the Potency was 31.6 µM (active).

In the case of `COc1ccc(Cl)cc1NC(=O)CCn1c(=O)c2cccn2c2ccccc21`, the “activity change, negative = displacement” value is 1.18%.

Turning to `CCC(=O)N1CCc2cc(S(=O)(=O)NC(C(=O)NCCc3ccc(C)cc3)C(C)C)ccc21` (stereo unspecified), the “activity change, negative = displacement” value is -8.37%.

On to `COc1ccc(C2Sc3ccccc3NC3=C2C(=O)c2ccccc23)c(OC)c1OC` (stereo unspecified), for which the “activity change, negative = displacement” value is -0.239%.

In the case of `Cc1cccc(C(=O)Nc2ccc(S(=O)(=O)N3CCCCC3c3cccnc3)cc2)c1` (stereo unspecified), the “activity change, negative = displacement” value was 8.01%.

In the case of `c1ccc2c(NC3C4CC5CC(C4)CC3C5)nc(N3CCOCC3)nc2c1` (stereo unspecified), the “activity change, negative = displacement” value is 89.7%.

As for `CN(C(=O)CSc1nc2ccccc2n1Cc1ccccc1C#N)c1ccccc1`, the “activity change, negative = displacement” value is 78.3%.

As for `COC(=O)c1cc(OCC(=O)NC2CCCc3ccccc32)cc(C(=O)OC)c1` (stereo unspecified), the “activity change, negative = displacement” value was 0.832%.

Take `Cc1cccc(OCC(=O)Nc2ccccc2F)c1`: the “activity change, negative = displacement” value was -10.1%.

As to `O=C(O)c1c(CNCc2cccc(F)c2)c2ccccc2n1Cc1ccccc1`, the “activity change, negative = displacement” value was -21.5%.

As to `O=C(CCc1nc(CN2CCN(S(=O)(=O)c3ccc(Br)cc3)CC2)no1)N1CCCCC1`, the “activity change, negative = displacement” value is -9.1%.

Regarding `COc1ccc(OC)c(CCNC(=O)CCCn2c(=O)c3cccn3c3cccnc32)c1`, the “activity change, negative = displacement” value is 10.6%.

As for `Cc1ccc2nc(CN3CCN(S(=O)(=O)c4ccc(C)c(C)c4)CC3)oc2c1`, the “activity change, negative = displacement” value is -10.2%.

In the case of `COc1cccc(C(c2c(O)cc(C)n(Cc3ccco3)c2=O)N2CCN(c3ccccc3)CC2)c1` (stereo unspecified), the “activity change, negative = displacement” value was 55.7%.

Turning to `O=C(CSc1nc(-c2cccc(F)c2)[nH]c1-c1ccccc1)Nc1ccc2c(c1)OCO2`, the “activity change, negative = displacement” value was 37.9%.

Regarding `COc1ccc(N2CCN(c3nc(-c4ccccc4F)nc4ccccc34)CC2)cc1`, the “activity change, negative = displacement” value was 2.92%.

Take `Cc1nc2nc(NCc3cccc(Br)c3)[nH]n2c(=O)c1Cc1ccccc1`: the “activity change, negative = displacement” value was -2.1%.

In the case of `CC(C)c1ccc(NC(=O)C2CCN(c3nc(-c4ccc(C(C)C)cc4)no3)CC2)cc1`, the “activity change, negative = displacement” value is 40.1%.

As to `COc1ccc(NC(=O)c2ccco2)cc1NC(=O)COc1ccc(C)c(C)c1`, the “activity change, negative = displacement” value is -12.7%.

Turning to `COc1ccc(CC(=O)NCCc2sc3nc(-c4ccc(OC)cc4)nn3c2C)cc1`, the “activity change, negative = displacement” value was 4.35%.

With `CC(C)c1ccc(NC(=O)Cn2c3ncccc3c(=O)n2-c2ccccc2)cc1`, the “activity change, negative = displacement” value was 2.35%.

For `CCN(CC)c1ccc(NS(=O)(=O)c2cc(-c3cc(C)no3)ccc2C)c(C)c1`, the “activity change, negative = displacement” value was -16.1%.

Regarding `CCCNC(=O)c1ccc2c(c1)ncn2-c1ccc(C)cc1C`, the “activity change, negative = displacement” value is -7.08%.
